Hits are enriched below; roughly 7% of the tested compounds scored in any of these assays.
BAZ2B block – qHTS Assay for Inhibitors of BAZ2B | Bromodomain adjacent to zinc finger domain protein 2B (Homo sapiens), Q9UIF8 | AlphaScreen BAZ2B-H3K14Ac peptide displacement | Potency, µM (highest dose often 114 µM), inactives show top-dose activity change, negative = inhibition, usual class: inhibitors | 360,000 tested, 4.4% active | AID 504333, 2011; also: potency is read from the fitted curve at half-maximal effect; % is scaled to controls: 0 for no effect and ±100 for the full control effect; nearly all actives have a fitted effect of over 60% in size
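BAZ2B (50 nM) with biotin-H3(5-23)K14Ac peptide (50 nM) in PBS pH 7.4, 0.01% Tween-20, preformed 30 min, then compound 30 min at room temperature; top concentration 110uM. AlphaScreen streptavidin donor/nickel chelate acceptor beads (10 ug/mL final), 20 min dark, signal read.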
GCN5L2 inh – qHTS Assay for Inhibitors of GCN5L2; Potency, µM (highest dose often 58.9 µM), for the others: at the highest dose activity change, negative = inhibition, hits mostly inhibitors; GCN5L2 HAT assay, ThioGlo1 CoA-SH fluorescence; 390,000 tested, 0.21% active; also: potency is read from the fitted curve at half-maximal effect; % is scaled to controls: 0 for no effect and ±100 for the full control effect
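Fluorescence readout, Ex340nm/Em540nm: ThioGlo1 (50uM final) reacts with free CoA thiol released as 20nM GCN5L2 acetylates H3(1-25) peptide (75uM) using acetyl-CoA (70uM). Compound and enzyme sat 15 min beforehand; 20 min room-temperature reaction.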
HP1b binding inh – HTS for Inhibitors of HP1-beta Chromodomain Interactions with Methylated Histone Tails; AlphaScreen HP1-beta / biotin-H3K9me3 peptide binding; Potency, µM (top dose mostly 114 µM), for the others: at the highest dose activity change, negative = inhibition, usual class: inhibitors; 390,000 tested, 0.56% active; also: potency is read from the fitted curve at half-maximal effect; nearly all actives have a fitted effect of over 70% in size
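AlphaScreen: HP1-beta (50 nM) preformed 30 min with biotin-H3(1-18)K9me3 peptide (50 nM) in PBS pH 7.4, 0.01% Tween-20. Compound added for 30 min at RT, then streptavidin donor/nickel chelate acceptor beads (10 ug/mL) for 30 min.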
PLK1 PBD block – qHTS for Inhibitors of PLK1-PDB (polo-like kinase 1 - polo-box domain): Primary Screen; Potency, µM, inactives show max response, negative = inhibition, hits mostly inhibitors; Serine/threonine-protein kinase PLK1 (Homo sapiens), P53350; Plk1 PBD binding of FITC phosphopeptide, fluorescence polarization; 360,000 tested, 2.8% active; AID 720504, 2013; also: potency is read from the fitted curve at half-maximal effect; series mostly up to about 57 µM; % is scaled to controls: 0 for no effect and ±100 for the full control effect; nearly all actives have a fitted effect of over 65% in size
Target sequence (P53350 whole entry, looked up, the tested form may be a part): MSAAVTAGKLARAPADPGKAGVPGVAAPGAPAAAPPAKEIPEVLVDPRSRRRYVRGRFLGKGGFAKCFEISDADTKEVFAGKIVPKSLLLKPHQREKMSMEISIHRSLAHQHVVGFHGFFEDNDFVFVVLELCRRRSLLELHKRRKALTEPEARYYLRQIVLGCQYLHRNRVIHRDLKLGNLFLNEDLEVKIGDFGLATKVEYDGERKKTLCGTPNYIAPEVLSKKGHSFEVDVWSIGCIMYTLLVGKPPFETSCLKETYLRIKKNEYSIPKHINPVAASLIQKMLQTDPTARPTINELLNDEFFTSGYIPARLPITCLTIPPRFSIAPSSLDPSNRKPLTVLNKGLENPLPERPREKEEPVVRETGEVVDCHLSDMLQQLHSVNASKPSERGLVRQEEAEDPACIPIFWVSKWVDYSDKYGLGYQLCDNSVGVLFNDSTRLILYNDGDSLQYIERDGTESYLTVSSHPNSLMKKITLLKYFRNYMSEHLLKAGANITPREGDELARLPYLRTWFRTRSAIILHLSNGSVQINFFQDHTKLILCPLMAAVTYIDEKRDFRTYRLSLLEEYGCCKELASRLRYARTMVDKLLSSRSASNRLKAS
JMJD2A Tudor – qHTS Assay for Inhibitors of JMJD2A-Tudor Domain | Lysine-specific demethylase 4A (Homo sapiens), O75164 | AlphaScreen JMJD2A-Tudor / H3K4me3 peptide binding | Potency, µM (titrated, usually from 114 µM), for inactives: at the highest dose activity change, negative = inhibition, hits mostly inhibitors | 390,000 tested, 4.4% active; also: potency is read from the fitted curve at half-maximal effect; % is scaled to controls: 0 for no effect and ±100 for the full control effect; nearly all actives have a fitted effect of over 50% in size
PI5P4Ka inh – qHTS for Inhibitors of phosphatidylinositol 5-phosphate 4-kinase (PI5P4K) | max response, % | PI5P4Kalpha enzyme, ADP-Glo luminescence, 60 min; active compounds read low | 330,000 tested, 1.2% active | AID 652105, 2013; active = max response of -50% or lower; inconclusive = between -30% and -50%; inactive = -30% or higher; also: value at the top dose of about 77 µM; % is scaled to controls: 0 for no effect and ±100 for the full control effect
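ADP-Glo luminescence end-point read after a 60 min room-temperature kinase reaction of PI5P4Kalpha plus substrate, initiated with ATP at 5 microM final. Buffer: 0.038 M HEPES pH 7.4, EGTA, 0.1% CHAPS, 5% DMSO.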
Numbers without * were called inactive; [ ] = another dose, or the depositor's remark. Unless noted, calls follow the shape of the dose curve; as a rule, active = well fitted curve in the direction sought with a large enough effect; inconclusive = small, poorly fitted or top-dose-only effect, or another doubt; inactive = no such curve, though single readings can be large; an effect the other way counts as inactive or inconclusive.

How did COc1cc2c(cc1OC)C1C(=O)c3ccc4c(c3OC1CO2)CC(C(C)C)O4 (stereo unspecified) do in these assays?
HP1b binding inh: -28%[57 µM]; PLK1 PBD block: 4%; JMJD2A Tudor: 45µM*; PI5P4Ka inh: 4

How did Nc1ncnc2c1nc(Sc1ccc(Cl)cc1)n2[C@@H]1O[C@@H]2COP(O)(=S)O[C@H]2[C@H]1O (stereo partly specified) do in these assays?
GCN5L2 inh: 16%

What do the screens show for `C#Cc1cccc2c1c(C(=O)c1ccc(Cn3c(C)nc4cnccc43)c(F)c1)cn2C(=O)N(C)C`?
GCN5L2 inh: 1%

How did Cc1cc(C=C2C(=O)N(C)C(=S)N(C)C2=O)c(C)n1-c1ccncc1 do in these assays?
BAZ2B block: -25%; GCN5L2 inh: -7%; HP1b binding inh: inconclusive; PLK1 PBD block: inconclusive; JMJD2A Tudor: 45µM*; PI5P4Ka inh: inconclusive

How did CCN1C(=O)C(=C2C=C(C)N(Cc3ccco3)C(C)=C2)C(=O)N(CC)C1=S do in these assays?
BAZ2B block: 32%; GCN5L2 inh: -6%; HP1b binding inh: 77%; PLK1 PBD block: -11%; JMJD2A Tudor: 20%; PI5P4Ka inh: 0

How did CN[C@@H]1C[C@H](c2ccc(Cl)c(Cl)c2)c2ccccc21 do in these assays?
GCN5L2 inh: -10%

What do the screens show for `O=C(Cc1c(Cl)cccc1Cl)N1CCN(Cc2ccccc2)CC1`?
BAZ2B block: -7%; GCN5L2 inh: -3%; HP1b binding inh: 32%; PLK1 PBD block: -14%; JMJD2A Tudor: -2%; PI5P4Ka inh: 4

Results for CCOC(=O)c1ccc(N=C(C)c2c(O)[nH]c(=O)[nH]c2=O)cc1 ?
BAZ2B block: -11%; GCN5L2 inh: -7%; HP1b binding inh: 12%; PLK1 PBD block: -6%; JMJD2A Tudor: -10%; PI5P4Ka inh: -22

What do the screens show for `c1ccc(C(c2ccccc2)c2cccnc2)cc1`?
HP1b binding inh: 13%[57 µM]; PLK1 PBD block: 3%; JMJD2A Tudor: 7%; PI5P4Ka inh: 0

Results for CCOC(=O)[C@]12Cc3cc(C)ccc3[C@H]1N(Cc1ccccc1)C(=O)c1cc(F)c(F)cc12 ?
PLK1 PBD block: 11µM*; PI5P4Ka inh: 8

Results for O=C(O)Cn1cc(/C=C2\C(=O)NC(=O)N(c3ccc(F)cc3)C2=O)c2ccccc21 ?
BAZ2B block: -23%; GCN5L2 inh: -9%

Results for CC(C)=CCCC1(C)C=Cc2c(O)c3c(c(CC=C(C)C)c2O1)OC12C(=CC4CC1C(C)(C)OC2(C/C=C(/C)C(=O)O)C4=O)C3=O (stereo unspecified) ?
GCN5L2 inh: 32µM*

How did Cc1nc2cc(F)ccc2n1C1CCN(Cc2nnnn2CCc2ccccc2)CC1 do in these assays?
BAZ2B block: 56µM*; GCN5L2 inh: -12%; HP1b binding inh: -6%; PLK1 PBD block: -7%; JMJD2A Tudor: -35%[57.1 µM]; PI5P4Ka inh: -12

Results for COc1ccc(C[C@H]2c3cc(OC)c(OC)cc3CCN2C)cc1OC ?
GCN5L2 inh: 8.9µM*

Results for O=C1NC(=O)N(Cc2ccccc2)C(=O)/C1=C/c1cnn(-c2ccccc2)c1 ?
BAZ2B block: inconclusive; GCN5L2 inh: -6%

How did O=C(CCN1CCN(CCO)CC1)N1c2ccccc2Sc2ccc(C(F)(F)F)cc21 do in these assays?
BAZ2B block: -12%; GCN5L2 inh: -8%; HP1b binding inh: 38%; PLK1 PBD block: 27µM*; JMJD2A Tudor: 56µM*; PI5P4Ka inh: -30

Compound activity as filed in PubChem.
